# Results as given in PubChem BioAssay (Tox21).
# Results filed as inconclusive are left out. Values without a mark were called inactive. The source made the active and inactive calls. Calls come from the whole dose curve; as a rule, active = well fitted cell-killing curve with a large enough effect in the repeat runs; inconclusive = weak or mixed curves, or effect the other way; inactive = flat fitted curve, though single readings scatter.
# Assay: qHTS RealTime-Glo MT Cell Viability Assay in HepG2 cells - 0 hour (AID 1224889); note: nearly all actives have a fitted effect of over 50% in size
# Conditions: RealTime-Glo luminescence; series mostly up to 76.8 µM; activity change, negative = cytotoxicity: at the top concentration
# Description: U.S. Tox21 Program National Center for Advancing Translational Sciences [NCATS] NIH Chemical Genomics Center [NCGC] U.S. Environmental Protection Agency [EPA] National Institutes of Environmental Health Sciences [NIEHS] National Toxicology Program [NTP] U.S. Food and Drug Administration [FDA] Tox21 Assay Overview: Measure of cell viability is critical in the cell-base assay. Analysis of cell viability is necessary for the characterization of cell responses to cytotoxic drugs and environmental stress. A RealTime-Glo MT Cell Viability Assay to monitor cell viability in real time of continues cell culture during 40 hours of compound treatment was used to screen Tox21 10K library compounds in HepG2 cells. The RealTime-Glo MT Cell Viability Assay is a nonlytic, homogeneous, bioluminescent method to measure cell viability in real time using a simple, plate-based method. The assay involves adding NanoLuc luciferase and a cell-permeant prosubstrate to cells in culture. Viable cells reduce the proprietary prosubstrate to generate a substrate for NanoLuc luciferase. This substrate diffuses from cells into the surrounding culture medium, where it is rapidly used by the NanoLuc Enzyme to produce a luminescent signal. The signal correlates with the number of viable cells, making the assay well suited for cytotoxicity studies.
# Tox21 Assay Protocol Summary: The mixture of HepG2 cell suspension and reagents were dispensed at 600cells/6 ul/well in 1536-well tissue culture treated black solid bottom plates using a Multidrop dispenser. After the assay plates were incubated at a 37 C/5% CO2 incubator for 5 hours, 23 nL of compounds dissolved in DMSO, positive and negative controls was transferred to the assay plate by a pintool work station. The plates were incubated at 37 C for 40 hours. The luminescence intensity were measured at 0h, 8h, 16h, 24h, 32h and 40h time points using ViewLux plate reader during compound treatment.
# % is set by controls: 0 for no effect and ±100 for the full control effect; potency is the fitted concentration of half-maximal effect.
SMILES,"activity change, negative = cytotoxicity",Potency
Cn1cc(C(=O)[C@@H]2CCc3nc[nH]c3C2)c2ccccc21,13.5% [at 35.3 µM],
Cc1ccc(-n2nc(C(C)(C)C)cc2NC(=O)Nc2ccc(OCCN3CCOCC3)c3ccccc23)cc1,-0.156% [at 35.3 µM],
CCCCCCCCS(=O)C(C)Cc1ccc2c(c1)OCO2 (stereo not given),0.226%,
CCCCCCCCOc1ccccc1C(=O)Nc1ccc(C(=O)OCC[N+](C)(CC)CC)cc1,1.61% [at 35.3 µM],
NC(=O)CC[C@@H]1NC(=O)[C@H](Cc2ccccc2)NC(=O)[C@H](Cc2ccc(O)cc2)NC(=O)CCSSC[C@@H](C(=O)N2CCC[C@H]2C(=O)N[C@@H](CCCN=C(N)N)C(=O)NCC(N)=O)NC(=O)[C@H](CC(N)=O)NC1=O,-0.869% [at 35.3 µM],
CN(C)c1ccc(SC#N)cc1,-2.95%,
CCCCCCCCCCn1cc[n+](CCCCCCCCCC)c1C,1.74%,
O=c1[nH]sc2cc(Cl)ccc12,-7.27% [at 35.3 µM],
Cc1cc2c(cc1C(F)(F)F)N(C(=O)Nc1ccc(Oc3cccnc3C)nc1)CC2,-16%,
CN(C/C=C/C#CC(C)(C)C)Cc1cccc2ccccc12,-3.11% [at 35.3 µM],
O=C(OCC1CO1)C1CCCCC1C(=O)OCC1CO1 (stereo not given),-4.59%,
Nc1ccc2c3c(cccc13)-c1ccccc1-2,5.95%,
O=C(Nc1cccc([N+](=O)[O-])c1)c1cc2ccccc2cc1O,-9.61%,
S=c1[nH]c2ccccc2s1,-0.261%,
C=CC(=O)OCC(CO)(COCC(COC(=O)C=C)(COC(=O)C=C)COC(=O)C=C)COC(=O)C=C,-22.7%,
CN(C)[C@@H]1C(=O)C(C(N)=O)=C(O)[C@@]2(O)C(=O)C3=C(O)c4c(O)ccc(Cl)c4[C@@H](O)[C@H]3C[C@@H]12,0.928% [at 35.3 µM],
COc1c(C)c2c(c(O)c1C/C=C(\C)CCC(=O)O)C(=O)OC2,-3.44% [at 35.3 µM],
CCN(CC)CCNC(=O)c1c(C)[nH]c(/C=C2\C(=O)Nc3ccc(F)cc32)c1C,-3.01% [at 35.3 µM],
Cc1ccc(O)c(C(C)(C)C)c1,,inactive
CCOC(=O)/C=C(C)/C=C/C=C(C)/C=C/c1c(C)cc(OC)c(C)c1C,5.61% [at 35.3 µM],

SMILES,"activity change, negative = cytotoxicity",Potency
Clc1ccc2nsnc2c1NC1=NCCN1,-3.43% [at 35.3 µM],
C=CC(=O)OCCn1c(=O)n(CCOC(=O)C=C)c(=O)n(CCOC(=O)C=C)c1=O,5.58%,
Cc1cccc2c1cc1ccc3cccc4ccc2c1c34,-2.35%,
O=c1cc(-c2ccc(O)cc2)oc2cc(O)cc(O)c12,,inactive
Clc1ccccc1C(c1ccccc1)(c1ccccc1)n1ccnc1,5.8% [at 35.3 µM],
Cc1cc(C2CCCCC2)n(O)c(=O)c1,1.48% [at 35.3 µM],
CCCCN1C(=O)[C@@H]([C@H](O)C2CCCCC2)NC(=O)C12CCN(Cc1ccc(Oc3ccc(C(=O)O)cc3)cc1)CC2,-12.8%,
COC(=O)C1=C(C)NC(C)=C(C(=O)OCC(C)C)C1c1ccccc1[N+](=O)[O-] (stereo not given),,21.9 µM (active)
C=C(C)C(=O)OCC[N+](C)(C)C,1.62%,
O=c1[nH]cnc2nc[nH]c12,-2.57% [at 35.3 µM],
CC(C)(C)C1CCC(CC2=C(O)c3ccccc3C(=O)C2=O)CC1 (stereo not given),-14.7% [at 35.3 µM],
CCC(C)(C)C1CCCCC1OC(C)=O (stereo not given),-0.509%,
Oc1ccc(Cl)cc1Sc1cc(Cl)ccc1O,,inactive
Cc1oc(-c2ccccc2)nc1CCC(=O)c1ccc(CC2SC(=O)NC2=O)cc1 (stereo not given),-14% [at 35.3 µM],
CCCCCCOC(=O)c1ccc(O)cc1,,inactive
CCc1oc2ccccc2c1C(=O)c1cc(Br)c(O)c(Br)c1,-3.98% [at 35.3 µM],
Cc1onc(-c2c(Cl)cccc2Cl)c1C(=O)N[C@@H]1C(=O)N2[C@@H]1SC(C)(C)[C@@H]2C(=O)O,-2.06% [at 35.3 µM],
CCc1cc(Cc2cc(CC)cc(C(C)(C)C)c2O)c(O)c(C(C)(C)C)c1,4.82%,
O=C1c2ccccc2Cc2ccccc21,3.97%,
CCCN(CCC)c1c([N+](=O)[O-])cc(C(F)(F)F)c(N)c1[N+](=O)[O-],-2.22%,
